BRCA1 expr up – activators of BRCA1 expression. 380,000 tested, 1.1% active. Potency, µM (top dose mostly 46.1 µM), without a hit: at the top dose activation, actives largely listed as activators. AID 624202. MCF7-BRCA1-FFLuc reporter, luminescence, 48 h; response scale: scaled: vehicle 0%, 10 µM genistein 100%; also: potency is read from the fitted curve at half-maximal effect; nearly all actives have a fitted effect of over 80% in size
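MCF7-BRCA1-FFLuc, 2000 cells/well; 2 h attach, 37 °C/5% CO2; compound 48 h; luciferase substrate 15 min; luminescence end-point. Norm. to genistein 10 microM max activation and DMSO; concentration-response curves fitted.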
Nrf2 activator – activators of Nrf2 (ARE) signaling; AREc32 ARE-luciferase reporter (MCF7-derived line), luminescence, 24 h; Potency, µM (top dose mostly 46.1 µM), without a hit: at the top dose activation, actives largely listed as activators; 410,000 tested, 0.31% active; AID 624171; also: potency is read from the fitted curve at half-maximal effect; % of control where 0% means no effect; nearly all actives have a fitted effect of over 65% in size
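AREc32 cells carrying an ARE-driven firefly luciferase, 1000 cells/well in OPTI-MEM with 5% FBS, dosed after overnight attachment and incubated 24 hr at 37 deg C. Steady-Glo luminescence read after 30 min at RT.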
IL-2 act – IL-2 activation; IL-2 activation reporter assay, cell-based qHTS; stimulated with anti-CD3/CD4/CD28 beads; in transgenic mouse T cells; activation, % (series mostly up to about 46 µM); 360,000 tested, 0.065% active; in the data active = activation above about 50%; inconclusive = mostly about 30% to 49%; also: 0% is about no effect
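EGFP and DsRed fluorescence is measured by plate cytometry in unstimulated transgenic mouse T cells exposed to compound for 60 minutes, then stimulated 18 hours at 37 degrees C with anti-CD3/anti-CD4 beads plus anti-CD28.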
ELG1 repair inh – inhibitors of ELG1-dependent DNA repair in HEK293T cells. Potency, µM (doses to about 46.1 µM), for inactives: at the highest dose activity change, negative = inhibition, usual class: inhibitors. HEK293T ELG1-luciferase reporter, luminescence, 16 h; DNA damage induced by 5-fluorouridine. AID 504467. 330,000 tested, 2.3% active; also: potency is read from the fitted curve at half-maximal effect; % is scaled to controls: 0 for no effect and ±100 for the full control effect; nearly all actives have a fitted effect of over 55% in size
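Reporter activity after DNA damage by 5-fluorouridine is monitored. Compound-treated cells incubate 16 hr at 37 °C, then ONE-Glo is added for 30 min before luminescence reading.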
The depositor's hits bear a star; ? = inconclusive; · = no result given; [ ] = dose if it differs, or a comment. The list is not random: actives were taken first. Their share in the collection is about 3.1%. Unless noted, calls follow the shape of the dose curve; as a rule, active = well fitted curve in the direction sought with a large enough effect; inconclusive = small, poorly fitted or top-dose-only effect, or another doubt; inactive = no such curve, though single readings can be large; an effect the other way counts as inactive or inconclusive.

SMILES	BRCA1 expr up	Nrf2 activator	IL-2 act	ELG1 repair inh
CCN(CC)S(=O)(=O)c1ccc(O)c(NC(=O)c2cc(-c3cc(OC)c(OC)c(OC)c3)nc3ccccc23)c1	-39.3%	0.1%	-0.8	16.4µM*
O=C(CSc1ccc(-c2nc3ccccc3[nH]2)cn1)N1CCN(C(=O)c2ccco2)CC1	1.1%	0.6%	-0.3	16.4µM*
COc1ccc2c(c1)C=C/C2=C/c1ccc(N(C)C)cc1	79.9%	·	·	·
O=C(c1cc(S(=O)(=O)N2CCOCC2)ccc1F)N(Cc1nnc(-c2ccccc2Cl)o1)C1CC1	-52.6%	4.5%	-3.4	?
COc1ccc(OC)c(S(=O)(=O)N2Cc3ccccc3CC2C(=O)Nc2ccc(C(C)=O)cc2)c1 (stereo unspecified)	·	9.5%	·	·
O=C(NCc1ccc(F)cc1)c1ccc(NC(=O)N2CC3CCCN3c3ccccc32)cc1 (stereo unspecified)	·	2.8%	·	·
c1ccc(-c2nnc(-c3ccccc3)o2)cc1	79.4%	4.47µM*	-0.4	?
CCOC(=O)N1CCN(C(=O)CSCC(=O)Nc2nc(-c3ccc(Cl)s3)cs2)CC1	-20.6%	8.2%	-2.8	16.4µM*
CC1(C(=O)Nc2cccc3ccccc23)CCN1C(=O)Cc1ccc(Cl)cc1Cl (stereo unspecified)	-12.6%	6.7%	0.7	·
O=C(Cn1cnc2cc([N+](=O)[O-])ccc2c1=O)Nc1cccc2ccccc12	17.4%	1.3%	-3.7	-8.9%
CCCCCn1c(N2CCN(Cc3ccccc3)CC2)nc2c1c(=O)[nH]c(=O)n2C	-35.3%	3.0%	-0.8	16.4µM*
O=C(C1CCCN(c2nnc(-n3cccc3)s2)C1)N1CCN(c2ccccc2)CC1 (stereo unspecified)	4.1%	-0.6%	-4.5	16.4µM*
CCOC(=O)C1CCN(C(=O)C2CCN(c3nnc(C)c4c(C)n(-c5ccccc5)nc34)CC2)CC1	·	0.7%	·	·
Cc1cc(F)cc(-c2cc(C(=O)NCc3ccccn3)[nH]n2)c1	-5.9%	4.9%	-0.4	·
c1ccc(-c2nnc(-c3ccncc3)o2)cc1	11.2µM*	4.0%	-1.4	?
COc1ccc(N/C=C2\C(=O)CCc3c2oc2cc(Cl)c(O)c(Cl)c32)cc1	-49.3%	7.08µM*	267.7*	-3.9%
O=C(O)C=C1CCN(c2ncc(C(F)(F)F)cc2Cl)CC1	11.2µM*	1.4%	-2.6	?
COc1cc(-c2cc(C(=O)N(C)Cc3ccccc3)c3ccccc3n2)cc(OC)c1OC	-40.4%	7.7%	-2.8	?
CCCCSc1n[nH]c(=S)c2nc[nH]c12	39.4%	5.0%	-0.7	·
O=C(N/N=C/c1sc(N2CCOCC2)nc1-c1ccccc1)c1ccccc1F	-0.6%	2.5%	-2.1	?
O=C(Nc1ccc(NC(=O)C2CC2)cc1)c1ccco1	3.16µM*	-0.2%	0.0	?
C=CCNc1ncnc2c1ncn2[C@H]1CN(C2CCCC2)C[C@@H](CO)O1	0.0%	-1.1%[9.22 µM]	0.1	·
O=C(CSc1ncc2c(n1)-c1ccccc1N(Cc1ccc(F)cc1)S2(=O)=O)NCc1ccccc1	·	-1.1%	·	·
Cc1ccc(S(=O)(=O)N2[C@H](CC(=O)Oc3ccccc3)OC[C@@H]2C(C)C)cc1	·	·	-0.8	·
Cc1c(C(=O)NCc2ccc3c(c2)OCO3)oc2ccc(S(=O)(=O)N3CCCCC3)cc12	-65.8%	-0.3%	-2.3	?
SMILES	BRCA1 expr up	Nrf2 activator	IL-2 act	ELG1 repair inh
COc1cc2c(cc1OC)n(CC(=O)c1cc(C)ccc1C)c(=O)n1nc(CCn3nc(C)cc3C)nc21	·	-0.8%	·	·
CC(C)(C)OC(=O)C[C@H]1C/C=C\C[C@@H](CC(=O)N(CCO)Cc2ccccc2)C(=O)N[C@H](Cc2c[nH]c3ccccc23)COC1=O	-21.1%	4.3%	-0.4	20.6µM*
O=C(NCCc1cccs1)c1ccc(Cl)c(Cl)c1	3.98µM*	2.4%	-2.0	?
Fc1ccc(Nc2nc(SCc3cccc(F)c3)nc3ccccc23)cc1	·	-2.1%	·	·
O=C(N/N=C/c1ccccc1)C(=O)N/N=C/c1ccccc1	0.9%	3.8%	-0.5	1.2%
COC(=O)c1cccc(NC(=O)CSc2nc3cccnc3n2C)c1	-13.4%	0.3%	0.5	13µM*
O=C(CSc1nc2c(c(=O)n1-c1ccccc1)SCC2)N1CCN(c2ccccc2)CC1	-0.1%	0.0%	-3.5	23.1µM*
CC1Cc2nc(SCC(=O)N3CCOCC3)n(-c3ccccc3)c(=O)c2S1 (stereo unspecified)	11.9%	0.0%	-1.1	8.0%
Cc1ccccc1CN(c1ccc(C(=O)Nc2ccccc2C(=O)NCc2ccco2)cc1)S(C)(=O)=O	-49.5%	0.6%	-0.1	7.31µM*
Cc1ccccc1C(=O)OCc1cc(=O)n2nc(C3CC3)sc2n1	102.2%	4.0%	·	·
O=c1[nH]c(C2CCN(S(=O)(=O)Cc3ccccc3)CC2)nc2c1nnn2Cc1ccccc1Cl	-50.9%	-0.5%	-2.1	25.9µM*
O=C(CSc1ccccc1C(=O)N1CCN(c2ccc([N+](=O)[O-])cc2)CC1)N1CCCC1	-36.3%	2.1%	1.9	14.6µM*
COc1cccc(-c2nc(SCC(=O)NC3CCCC3)c(-c3ccc(F)cc3)[nH]2)c1	·	-0.3%	·	·
O=C1c2ccccc2C(=O)N1c1nc(-c2ccc(F)cc2)cs1	16.8%	·	·	·
CCN(/C=N/c1sc2c(c1C#N)CCCCC2)CC	6.31µM*	-0.3%	0.1	?
N#CC(C(=S)Nc1ccccc1)c1nc2ccccc2[nH]1 (stereo unspecified)	-48.5%	20.6%	-0.8	13µM*
CCN(CCCNC(=O)CN1N=C(c2ccc(OC)cc2)CCC1=O)c1cccc(C)c1	·	-0.4%	·	·
COc1ccccc1OC(C)C(=O)Nc1ccc(-c2nc3ccccc3s2)cc1 (stereo unspecified)	79.7%	3.1%	·	·
CCCCCCn1cnc2c(c1=O)c1nc3ccccc3nc1n2/N=C/c1ccco1	-17.2%	0.2%	8.1	14.6µM*
O=S(=O)(c1cccc(F)c1)N1CCN(c2nc(-c3cccnc3)nc3ccccc23)CC1	-23.3%	0.1%	4.7	10.3µM*
Cc1cc(N=NC(=O)c2ccccc2O)c2ccccc2c1O	5.62µM*	-0.2%	-1.7	?
Cc1nc2cc(NC(=O)NCc3ccco3)ccc2n1C	11.2µM*	0.3%	1.4	?
COCCCn1c(C(=O)NCCN2CCOCC2)cc2c(=O)n3cccc(C)c3nc21	-6.1%	0.1%	-0.2	-15.5%
Cc1c(C(=O)NCc2ccc3c(c2)OCO3)oc2ccc(S(=O)(=O)N3CCCC3)cc12	0.0%	-0.7%	1.2	7.31µM*
COc1cc2c(cc1NC(=O)C(C)Sc1ccc(NC(C)=O)cc1)oc1ccccc12 (stereo unspecified)	-79.0%	7.5%	-0.5	16.4µM*
COc1cc(/C=N/Nc2ccc(S(N)(=O)=O)cc2[N+](=O)[O-])cc(OC)c1O	-11.8%	6.8%	-0.9	9.2µM*
Cc1ccc(C(=O)C=CC=Cc2ccccc2)cc1	?	23.1%	-0.6	·
O=C(NNc1ccccc1)OCc1ccccc1	11.2µM*	0.5%	-1.7	·
O=C(NCCc1ccc(Cl)cc1)c1ccc(CS(=O)(=O)Cc2ccccc2F)o1	·	4.0%	·	·

Screening results from PubChem BioAssay.
